Screens deposited in PubChem by National Center for Advancing Translational Sciences (NCATS).
D3 antag: D3 dopamine receptor (human) antagonism | P35462 | D3R cells, DiscoveRx beta-arrestin luminescence, antagonist mode; active compounds read low | max response, negative = inhibition, % | hit rate 2.5% among 360,000; in the data active = max response below about -50%; note: % is set by controls: 0 for no effect and ±100 for the full control effect
Target sequence (P35462 whole entry, looked up): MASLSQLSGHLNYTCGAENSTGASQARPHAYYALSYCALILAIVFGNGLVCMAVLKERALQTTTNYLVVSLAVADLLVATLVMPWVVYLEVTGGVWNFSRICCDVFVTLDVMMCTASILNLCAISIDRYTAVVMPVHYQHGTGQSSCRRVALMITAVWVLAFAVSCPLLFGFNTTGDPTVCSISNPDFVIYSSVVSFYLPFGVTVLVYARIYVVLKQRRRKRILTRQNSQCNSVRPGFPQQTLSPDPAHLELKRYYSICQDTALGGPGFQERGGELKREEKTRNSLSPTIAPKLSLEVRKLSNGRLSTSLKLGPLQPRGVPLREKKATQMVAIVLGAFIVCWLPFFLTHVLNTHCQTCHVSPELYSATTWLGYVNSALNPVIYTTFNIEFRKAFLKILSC
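Cells plated overnight at 1500 cells/well, then exposed to library compounds with dopamine controls for 90 minutes at 37 degrees C. DiscoveRx reagent added for 30–60 minutes at room temperature; luminescence read, quantitative HTS format.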
D3 ag: D3 dopamine receptor (human) agonism; AID 652048; hit rate 0.58% among 410,000; P35462; D3R DiscoveRx beta-arrestin cells, luminescence, 90 min; max activation, %; in the data active = max activation above about 30%; note: 0% is about no effect
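Agonist-mode cell screen: cells plated at 1500/well and incubated overnight at 37 °C, then exposed to library compounds for 90 min at 37 °C. Detection reagent was added for 30–60 min at room temperature, and luminescence was read.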
D1 antagonist: human D1 dopamine receptor antagonism; HEK293 TREx D1 cells, calcium flux, dopamine EC80; active compounds read low; activity change, negative = inhibition, % at 10 µM; hit rate 3.2% among 360,000; AID 504652; in the data active = activity change below about -30%; note: % is set by controls: 0 for no effect and ±100 for the full control effect
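Calcium flux readout: force-coupled, inducible Hek293 Trex D1 line, cells induced overnight at 30 C with tetracycline, dye-loaded 30–90 min at RT. Antagonism scored against EC80 dopamine challenge given 180 s after compound.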
D1 ag: agonists of human D1 dopamine receptor. HEK293 T-REx D1 cells, calcium flux, agonist mode. activation, % at 2 µM. P21728. hit rate 1% among 360,000; in the data active = activation above about 30%; note: 0% is about no effect
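Inducible HEK293 T-REx D1 cells, force-coupled to calcium signalling, were plated at 4000 cells/well with tetracycline and held overnight at 30 C. After no-wash calcium dye loading, compound-evoked calcium rise over 180 s flagged agonists.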
D1 potentiator: enhances dopamine response at the human D1 receptor; P21728; HEK293 TREx D1 cells, calcium flux, dopamine EC20 potentiation; potentiation, % at 10 µM; hit rate 0.036% among 360,000; in the data active = potentiation above about 30%; note: 0% is about no effect
Active calls of the source: *; ? = inconclusive; . = not tested or not shown. This is a sample that favours compounds with a hit; in the whole collection about 6% have one here.

SMILES	D3 antag	D3 ag	D1 antagonist	D1 ag	D1 potentiator
COc1ccc(NC(=O)N(C2CCCCC2)C(C)c2ccco2)c(OC)c1 (stereo not drawn)	6	4	-78*	1	-18
Cc1nn(C)c(=S)n1-c1ccc(Cl)cc1	-52*	0	5	2	0
Cc1ccc(C(C(=O)NC2CCCCC2)N(Cc2ccccc2)C(=O)Cc2c[nH]c3ccccc23)o1 (stereo not drawn)	2	1	-82*	2	-6
O=C(c1cccc(NS(=O)(=O)c2ccc(F)cc2)c1)N1CCN(c2ccccc2)CC1	-6	-1	-42*	4	2
CN(Cc1ccccc1)c1nc2c(S(=O)(=O)c3cccc(Cl)c3)nnn2c2ccsc12	.	7	-32*	2	-3
CCOC(=O)CC(=O)CSc1nc2c(sc(=S)n2-c2ccccc2)c(=O)[nH]1	31	2	-3	2	-3
CNC(=O)Nc1ccc2snnc2c1	-20	-5	0	8	.
CCOC(=O)C1CCCN(C(=O)Cn2ncn3c(cc4sc(CC)cc43)c2=O)C1 (stereo not drawn)	.	0	11	1	-4
CC(C)COc1ccc(C(=O)CCN2CCCCC2)cc1	-16	-18	-23	19	-4
NC(=O)CSc1nnc(NC(=O)c2ccc(S(=O)(=O)N3CCOCC3)cc2)s1	-1	-2	-24	1	-4
CCOC(=O)Nc1ccc2nc3n(c(=O)c2c1)CCCCC3	10	-1	3	5	3
C=CCc1ccccc1OCC(CN1CCCCC1)OC(C)=O (stereo not drawn)	?	-9	3	0	-11
CCOc1ccc(OCC)c(NC(=O)c2nnn(CC(=O)Nc3cc(Cl)ccc3OC)c2N)c1	.	3	-5	0	1
COc1ccc(CCNC(=O)C2CC(c3cc(C(F)(F)F)cc(C(F)(F)F)c3)=NO2)cc1 (stereo not drawn)	5	33*	35	10	-3
O=C(Cn1c(=O)oc2cc(S(=O)(=O)N3CCCCC3)ccc21)Nc1cccc(Cl)c1	.	3	-14	0	-4
Cc1cc(OCC(=O)OCC(=O)N2CCc3ccccc3C2)ccc1Cl	-14	-18	-43*	13	-8
COc1ccccc1N1CCN(Cc2ccc(-c3ccccc3[N+](=O)[O-])o2)CC1	-86*	-16	-74*	2	-9
COc1cccc(OCCCN2CCCCC2)c1	-13	-43	5	3	4
CC(=O)c1ccc(NC(=O)Nc2ccc3snnc3c2)cc1	.	3	-74*	46*	-4
C=CCNC(=O)/C(C#N)=C/c1c(N2CCN(c3cccc(Cl)c3)CC2)nc2c(C)cccn2c1=O	-59*	-33	-14	3	-10
COC(=O)c1onc(-c2ccccc2)c1C(=O)OC	0	0	-36*	3	-1
CCN1CCOC(=O)C1CC(=O)Nc1ccc(C(C)=O)cc1 (stereo not drawn)	.	-6	-4	1	2
COc1cccc(-c2csc(N3CCN(C(=S)NCC(C)C)CC3)n2)c1	-6	-2	-3	-1	-6
CCC(=O)Nc1cccc2cccnc12	11	4	1	1	-5
CN1C(=O)C2(c3ccccc31)c1c(oc3ccccc3c1=O)C(=O)N2CCCO (stereo not drawn)	-1	-8	-31*	3	-6
SMILES	D3 antag	D3 ag	D1 antagonist	D1 ag	D1 potentiator
COc1cccc(C(=O)CN2C3=NCCCN3c3ccccc32)c1	-62*	-2	18	4	-2
N#Cc1cccnc1N1CCN(C(c2ccnc3ccccc23)c2nnnn2-c2ccc3c(c2)OCCO3)CC1 (stereo not drawn)	21	-1	.	.	.
O=C(CCNC(=O)Cn1ccc2ccccc2c1=O)NCCCN1CCOCC1	42	3	16	1	4
CN1CCN(c2ccc(CNC(=O)C3Cc4c(-c5ccc(Cl)cc5)ccnc4O3)cc2)CC1 (stereo not drawn)	-56*	-28	.	.	.
COc1ccc(OCC(=O)Nc2ccc(-c3nc4cc(C)c(C)cc4o3)cc2)cc1	.	4	-31*	0	1
O=C(NCc1cccnc1)c1cc(C2CCCCN2C(=O)c2ccc3ccccc3c2)on1 (stereo not drawn)	-5	2	.	.	.
CCOC(=O)c1c(C)[nH]c(C)c1S(=O)(=O)NCCN1CCN(c2cc(Cl)ccc2C)CC1	?	-17	-42*	1	-18
CCN1C(=O)CSC1=Nc1ccc(C(=O)OC)cc1	-12	-5	.	.	.
CCOC(=O)c1cc(OC(=O)c2cccnc2)n(-c2ccccc2)n1	.	.	-39*	0	6
